RORgamma inh: qHTS for inhibitors of ROR gamma transcriptional activity | Nuclear receptor ROR-gamma (Mus musculus), P51450 | Drosophila S2 Gal4-RORgamma UAS-luciferase reporter, 20 h | Potency, µM (doses to about 53.6 µM), for the others: at the highest dose activity change, negative = inhibition, most hits filed as inhibitors | hit rate 5.4% among 310,000 | AID 2551, 2010; note: % is set by controls: 0 for no effect and ±100 for the full control effect; nearly all actives have a fitted effect of over 60% in size
Target sequence (P51450 whole entry, looked up, the tested form may be a part): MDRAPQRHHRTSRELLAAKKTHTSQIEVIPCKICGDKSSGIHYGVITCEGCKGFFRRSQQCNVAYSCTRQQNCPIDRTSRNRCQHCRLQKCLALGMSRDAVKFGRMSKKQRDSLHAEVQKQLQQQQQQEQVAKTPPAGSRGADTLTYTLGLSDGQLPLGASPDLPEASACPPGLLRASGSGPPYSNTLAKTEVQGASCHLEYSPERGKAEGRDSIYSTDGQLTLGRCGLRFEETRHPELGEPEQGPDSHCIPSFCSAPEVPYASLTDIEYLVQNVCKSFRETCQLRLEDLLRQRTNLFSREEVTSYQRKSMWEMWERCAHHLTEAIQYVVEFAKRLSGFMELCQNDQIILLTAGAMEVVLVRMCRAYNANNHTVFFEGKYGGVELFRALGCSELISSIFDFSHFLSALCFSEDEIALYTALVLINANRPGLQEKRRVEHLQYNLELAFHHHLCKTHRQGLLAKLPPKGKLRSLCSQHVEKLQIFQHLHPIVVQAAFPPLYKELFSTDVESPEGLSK
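In this cell-based reporter format, copper sulfate (700 uM final) drives Gal4–ROR gamma fusion expression from a metallothionein promoter in Drosophila Schneider cells; compounds preincubated 1 hr, reporter read after 20 hr at ambient temperature.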
VP16 counter: VP16 counterscreen qHTS for inhibitors of ROR gamma transcriptional activity; Potency, µM (series often up to 53.6 µM), without a hit: at the highest dose activity, negative = inhibition, usual class: inhibitors; Drosophila S2 Gal4-VP16 UAS-luciferase, luminescence, 20 h; hit rate 3.5% among 310,000; AID 2546, 2010;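 note: Gal4-VP16 expression switched on by copper sulfate through the metallothionein promoter; % is set by controls: 0 for no effect and ±100 for the full control effect; nearly all actives have a fitted effect of over 50% in size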
KB-3-1 tox: qHTS assay for MDR1-selective chemotherapeutics: Primary screen using the parental adenocarcinoma cell KB-3-1; AID 1347075, 2019; hit rate 1.4% among 400,000; Potency, µM (titrated, usually from 46.1 µM), most hits filed as cytotoxic; KB-3-1 viability, CellTiter-Glo ATP luminescence, 72 h; note: % is set by controls: 0 for no effect and ±100 for the full control effect; nearly all actives have a fitted effect of over 60% in size
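KB-3-1 cells, DMEM (no phenol red) + 10% FBS; compound by pin transfer, 72 h, 37 °C. Readout: CellTiter-Glo luminescence after 10 min. Data normalized, curve-fitted.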
KB-V1 MDR tox: qHTS assay for MDR1-selective chemotherapeutics: Primary screen using the drug-selected MDR subline cells KB-V1; KB-V1 MDR cells viability, CellTiter-Glo, 72 h; hit rate 3.4% among 400,000; Potency, µM (series often up to 46.1 µM), actives largely listed as cytotoxic; AID 1347076, 2019; note: % is set by controls: 0 for no effect and ±100 for the full control effect; nearly all actives have a fitted effect of over 60% in size
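Cells of the MDR subline KB-V1 are plated, dosed with compound at multiple concentrations, and incubated 72 h at 37 degrees C; CellTiter-Glo is then added and luminescence read after 10 min.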
MCF10A rerep: A quantitative high throughput screen for small molecules that induce DNA re-replication in MCF 10a normal breast cells. MCF 10A DNA re-replication, Hoechst nuclear intensity, 48 h. Potency, µM (top dose mostly 46.1 µM), without a hit: at the highest dose activity, positive = re-replication, usual class: activators. hit rate 2.9% among 350,000. AID 624296, 2012; note: % of control where 0% means no effect; nearly all actives have a fitted effect of over 50% in size
SW480 rerep: A quantitative high throughput screen for small molecules that induce DNA re-replication in SW480 colon adenocarcinoma cells; SW480 DNA re-replication, Hoechst DNA content imaging, 48 h; hit rate 1.8% among 340,000; AID 624297, 2012; Potency, µM (doses to about 46.1 µM), without a hit: top-dose re-replication activation, hits mostly activators; note: % of control where 0% means no effect; nearly all actives have a fitted effect of over 55% in size
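Hoechst fluorescence of nuclei (405 nm excitation, 500-530 nm emission) measured by plate-scanning imager after 48 hr compound exposure at 37 C; re-replication scored as increased number of nuclei with elevated intensity.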
* = called active by the depositor; i = inactive; ? = inconclusive; · = no result shown; [ ] = dose if it differs, or a comment. An excerpt weighted towards active compounds, which were near 10% of everything screened. Calls come from the whole dose curve; as a rule, active = well fitted curve in the direction sought with a large enough effect; inconclusive = small, poorly fitted or top-dose-only effect, or another doubt; inactive = no such curve, though single readings can be large; an effect the other way counts as inactive or inconclusive. Potency is the fitted concentration of half-maximal effect.

SMILES | RORgamma inh | VP16 counter | KB-3-1 tox | KB-V1 MDR tox | MCF10A rerep | SW480 rerep
CCC(=O)N/C(N)=N/c1nc(C)c2cc(C)c(C)cc2n1 | 1µM* | 3% | i | i | -2% | ?
CC(=O)c1ccc(Nc2nc3ccccc3nc2NS(=O)(=O)c2cccs2)cc1 | 28% | -2% | ? | ? | 15µM* | -6%
Cc1ccc(S(=O)(=O)Nc2ccc3ccccc3c2[N+](=O)[O-])cc1 | · | · | i | i | 18µM* | -4%
Cc1cc(C)cc(NC(=O)N2CCC(N3CCCCC3)CC2)c1 | · | · | i | i | · | ·
O=C(N/N=C/c1cccc(F)c1)c1ccc(Cl)cc1 | ? | -6% | i | i | 1% | 4%
COc1cc2c(cc1NC(=S)NC(=O)/C=C/c1ccco1)oc1ccccc12 | 3.2µM* | 5µM* | i | i | ? | 21%
Cc1cccc(N2CCN(C(=O)c3cc(S(=O)(=O)N4CCOCC4)cn3C)CC2C)c1 (configuration not stated) | -15% | 0% | i | i | 2% | -10%
CCCSc1nc2sc3c(c2c(=O)n1-c1ccc(C)c(Cl)c1)CCN(C(C)=O)C3 | · | · | i | i | · | ·
COC(=O)c1c(-c2ccc(Cl)cc2)noc1N1CCN(c2cccc(OC)c2)CC1 | · | · | i | i | · | ·
CC1c2[nH]c3ccccc3c2CCN1C(=O)Nc1ccccc1 (configuration not stated) | -11% | -7% | ? | 8.2µM* | 10% | ?
Cc1cc(O)c(C2=Nc3ccccc3SC(c3ccc(Cl)cc3)C2)c(=O)o1 (configuration not stated) | -15% | 20% | i | ? | 5.2µM* | ·
CC(=O)OC[C@@H]1O[C@H](C/C=N\O[C@@H](C)c2cn([C@H](CO)Cc3ccccc3)nn2)C=C[C@@H]1OC(C)=O | 1%[10 µM] | 8%[10 µM] | · | · | · | ·
CN(C(=O)CSc1nc2scc(-c3ccccc3)c2c(=O)[nH]1)c1ccccc1 | · | · | i | i | ? | -31%
Cc1nc2ccccc2nc1C | · | · | i | i | · | ·
CCc1ccc(/C=N/NC(=S)NCCc2ccccc2)cc1 | 14µM* | ? | i | i | 22% | -5%
Cc1cccc(CNC(=O)CN2CC(C)Sc3ccccc32)c1 (configuration not stated) | · | · | i | ? | · | ·
CCN(C(=O)COc1nc(C)cc(C)c1C#N)c1ccccc1 | -11% | 1% | i | ? | ? | 2%
CCc1cccc2c(=O)c(C(=O)N3CCCCCC3)c[nH]c12 | 3% | 1% | i | i | 0% | -13%
COc1ccccc1C1NC(c2ccc3c(c2)OCO3)=CC(c2ccccc2O)N1 (configuration not stated) | · | · | i | i | · | ·
O=C(NC(=S)NNC(=O)c1cc2ccccc2cc1O)c1ccco1 | ? | 4% | ? | ? | ? | ?
O=C1NC(=S)N/C1=C\c1ccc(N2CCOCC2)cc1 | 15% | 4% | i | i | ? | 18µM*
Cc1ccc(OCC(=O)Nn2c(C)nc3ccccc3c2=O)c(C(C)C)c1 | -19% | 22µM* | i | 18µM* | -1% | -3%
COCCSc1nnc(NC(=O)Cc2ccc(OC)c(OC)c2)s1 | -2% | -1% | ? | ? | 10% | 23µM*
Cn1nc(-c2ccc(OCC(=O)Nc3cccc(C(F)(F)F)c3)cc2)c2ccccc2c1=O | · | · | i | i | · | ·
COc1ccccc1-c1nnc(NC(=O)c2ccc(S(=O)(=O)N(C)Cc3ccccc3)cc2)o1 | 0.32µM* | 0.0028µM* | ? | 5.2µM* | ? | 21µM*
SMILES | RORgamma inh | VP16 counter | KB-3-1 tox | KB-V1 MDR tox | MCF10A rerep | SW480 rerep
Cc1ccc(S(=O)(=O)Nc2ccc3cn[nH]c3c2)cc1C | · | · | i | i | 11% | 3%
Cc1cccc(NC(=O)c2nc[nH]c2C(=O)N[C@@H](CC(C)C)C(=O)OC(C)(C)C)c1 | 5.6µM* | 10µM* | 12µM* | ? | ? | 28%[9.22 µM]
CSc1ncccc1C(=O)OCC(=O)c1ccc(S(=O)(=O)N2CCCCC2)cc1 | · | · | i | 23µM* | 4% | -4%
CCc1c(C)nc2c(-c3ccccc3)c[nH]n2c1=O | · | · | ? | i | -4% | -1%
O=C(CSc1ncnc2nc[nH]c12)N1CCN(c2ccc(Cl)cc2)CC1 | ? | -15% | 18µM* | ? | 9% | -7%
CC(C)n1nc(C(=O)Nc2ccccc2N2CCOCC2)c2ccccc2c1=O | 25% | -12% | i | 3.7µM* | ? | -6%
COc1ccc(/C=N/NC(=O)c2ccc(N3CCCC3=O)cc2)cc1 | -3% | -1% | i | i | -2% | -10%
S=C(NCc1ccccn1)Nc1ccc(Cl)cc1 | 7.9µM* | ? | i | i | ? | -5%
COC(=O)c1ccc2nc(-c3ccc(Cl)cc3)c(Cc3ccsc3)n2c1 | · | · | ? | 21µM* | · | ·
Cc1ccc(S(=O)(=O)Nc2ccc(-c3cn4ccc(C)cc4n3)cc2)cc1 | ? | -1% | i | i | 21µM* | 0.73µM*
O=C(CC1S/C(=N/N=C/C=C/c2ccccc2)NC1=O)Nc1ccc(Cl)c(Cl)c1 (configuration not stated) | 5.6µM* | 7.9µM* | i | i | 2% | ?
CCOC(=O)CC1COc2ccccc2N1C(=O)c1ccc(C)cc1 (configuration not stated) | -1% | -7% | i | 18µM* | 4% | -12%
Cc1nc2ccccc2c(=O)n1/N=C/c1ccc(O)cc1O | -30% | -3% | i | i | -25% | -2%
COc1ccc(-c2c3c(cc(C)[n+]2[O-])oc2ccc(OC)cc23)cc1 | 17% | 4% | ? | 10µM* | 16µM* | 15%
COc1ccccc1NC(=O)c1oc2ccccc2c1NC(=O)c1cccc(OC)c1OC | · | · | 12µM* | ? | · | ·
CCCn1nc([N+](=O)[O-])c(C(C#N)c2nc3ccccc3s2)c(Cl)c1=O (configuration not stated) | -45% | ? | ? | 5.8µM* | ? | 1.3µM*
CC1Cc2ccccc2N1C(=O)CSc1nnc(CNc2ccccc2)o1 (configuration not stated) | -3% | -3% | ? | 16µM* | -3% | -2%
Cc1ccc(C(=O)N2CCC(c3c[nH]c4ccccc34)(c3c[nH]c4ccccc34)CC2)cc1 | · | · | i | i | · | ·
c1ccc(OCCOc2ccccc2-c2nnco2)cc1 | 3% | 0% | i | i | -3% | -6%
CCN(C(=O)COC(=O)c1cc(-c2ccccc2)nc2c1c(C)nn2-c1ccccc1)C1CCS(=O)(=O)C1 (configuration not stated) | 17% | -4% | i | i | ? | 5%

Assay outcomes deposited in PubChem BioAssay by National Center for Advancing Translational Sciences (NCATS).
